Experimental data as given in PubChem BioAssay (NCATS).
Records with an inconclusive call do not appear. Active and inactive are the calls of the source. The call rests on the fitted dose curve; in most records, active means well fitted curve in the direction sought with a large enough effect; inconclusive means small, poorly fitted or top-dose-only effect, or another doubt; inactive means no such curve, though single readings can be large; an effect the other way counts as inactive or inconclusive.

Tests used:
[1] = Quantitative High-Throughput drug screen in 47 multiple myeloma cell lines against the NCATS MIPE library collection: EJM_DSMZ cell viability assay (AID 1918926; further: nearly all actives have a fitted effect of over 30% in size)
Procedure, shortened: (§1)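 Steps: seed 500 cells per well; pin-transfer MIPE 4.0 library; incubate 48 h at 37C, 5% CO2, humidified; add CellTiter-Glo, 5 min room temperature; read luminescence.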

[2] = Quantitative High-Throughput drug screen in 47 multiple myeloma cell lines against the NCATS MIPE library collection: ARP1_JJKsccF8 cell viability assay (AID 1918928; further: nearly all actives have a fitted effect of over 40% in size)
Procedure, shortened: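 Viability screen: myeloma cells (500/well) incubated 48 h at 37 °C, humidified 5% CO2, with pinned library compounds; CellTiter-Glo added, luminescence read; DMSO wells set 100%, medium-only wells 0%.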

[3] = Quantitative High-Throughput drug screen in 47 multiple myeloma cell lines against the NCATS MIPE library collection: ARD_JJKsccE7 cell viability assay (AID 1918929)
Procedure, shortened: as §1

[4] = Quantitative High-Throughput drug screen in 47 multiple myeloma cell lines against the NCATS MIPE library collection: Karpas417_ECACC cell viability assay (AID 1918961); conditions: Karpas417 myeloma viability, CellTiter-Glo ATP luminescence, 48 h; viability (% of DMSO): at 45.8 µM (top of the series)
Procedure, shortened: (§2)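 Relative luminescence from CellTiter-Glo served as the viability signal, referenced to DMSO-treated (100%) and cell-free medium (0%) controls. Treatment lasted 48 hours at 37C with 500 cells per well.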

[5] = Quantitative High-Throughput drug screen in 47 multiple myeloma cell lines against the NCATS MIPE library collection: KHM11_PLB cell viability assay (AID 1918962); further: nearly all actives have a fitted effect of over 35% in size
Procedure, shortened: as §2

[6] = Quantitative High-Throughput drug screen in 47 multiple myeloma cell lines against the NCATS MIPE library collection: JIM3_ECACC cell viability assay (AID 1918963; further: nearly all actives have a fitted effect of over 35% in size)
Procedure, shortened: as §2

[7] = Quantitative High-Throughput drug screen in 47 multiple myeloma cell lines against the NCATS MIPE library collection: JJN3_DSMZ cell viability assay (AID 1918966; further: nearly all actives have a fitted effect of over 50% in size)
Procedure, shortened: as §1

[8] = Quantitative High-Throughput drug screen in 47 multiple myeloma cell lines against the NCATS MIPE library collection: H1112_PLB cell viability assay (AID 1918967; further: nearly all actives have a fitted effect of over 30% in size)
Procedure, shortened: as §1

[9] = Quantitative High-Throughput drug screen in 47 multiple myeloma cell lines against the NCATS MIPE library collection: Karpas25_ECACC cell viability assay (AID 1918968; further: nearly all actives have a fitted effect of over 35% in size)
Procedure, shortened: as §1

[10] = Quantitative High-Throughput drug screen in 47 multiple myeloma cell lines against the NCATS MIPE library collection: KMS12BM_JCRB cell viability assay (AID 1918971); further: nearly all actives have a fitted effect of over 35% in size
Procedure, shortened: (§3)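 Myeloma cell lines, 500 cells per well, exposed to MIPE 4.0 library compounds for 48 h at 37C, 5% CO2. Viability from ATP by CellTiter-Glo luminescence; normalised to DMSO (100%) and media-only (0%) wells.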

[11] = Quantitative High-Throughput drug screen in 47 multiple myeloma cell lines against the NCATS MIPE library collection: KMS21BM_JCRB cell viability assay (AID 1918974)
Procedure, shortened: as §1

[12] = Quantitative High-Throughput drug screen in 47 multiple myeloma cell lines against the NCATS MIPE library collection: KMS26_JCRB cell viability assay (AID 1918975); further: nearly all actives have a fitted effect of over 45% in size
Procedure, shortened: as §3

[13] = Quantitative High-Throughput drug screen in 47 multiple myeloma cell lines against the NCATS MIPE library collection: LP1_DSMZ cell viability assay (AID 1918982); further: nearly all actives have a fitted effect of over 35% in size
Procedure, shortened: (§4)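 Readout: median RLU from CellTiter-Glo after 5 min at room temperature. Preceding step was 48 h drug treatment of 500 cells/well at 37 °C, 5% CO2, with DMSO-only and media-only control wells.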

[14] = Quantitative High-Throughput drug screen in 47 multiple myeloma cell lines against the NCATS MIPE library collection: AMO1_DSMZ cell viability assay (AID 1918927; further: nearly all actives have a fitted effect of over 30% in size)
Procedure, shortened: as §1

[15] = Quantitative High-Throughput drug screen in 47 multiple myeloma cell lines against the NCATS MIPE library collection: Karpas620_DSMZ cell viability assay (AID 1918959); further: nearly all actives have a fitted effect of over 30% in size
Procedure, shortened: as §2

[16] = Quantitative High-Throughput drug screen in 47 multiple myeloma cell lines against the NCATS MIPE library collection: KMS27_JCRB cell viability assay (AID 1918970); further: nearly all actives have a fitted effect of over 30% in size
Procedure, shortened: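 Viability inhibition screen, 48 h compound exposure, luminescent ATP read-out.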

[17] = Quantitative High-Throughput drug screen in 47 multiple myeloma cell lines against the NCATS MIPE library collection: KMS20_JCRB cell viability assay (AID 1918973); further: nearly all actives have a fitted effect of over 45% in size
Procedure, shortened: as §1

[18] = Quantitative High-Throughput drug screen in 47 multiple myeloma cell lines against the NCATS MIPE library collection: L363_DSMZ cell viability assay (AID 1918984); further: nearly all actives have a fitted effect of over 40% in size
Procedure, shortened: as §4

[19] = Quantitative High-Throughput drug screen in 47 multiple myeloma cell lines against the NCATS MIPE library collection: JIM1_ECACC cell viability assay (AID 1918964)
Procedure, shortened: as §1

[20] = Quantitative High-Throughput drug screen in 47 multiple myeloma cell lines against the NCATS MIPE library collection: INA6_PLB cell viability assay (AID 1918965; further: nearly all actives have a fitted effect of over 55% in size)
Procedure, shortened: as §2
Potency means the concentration at half of the fitted maximal effect.

COC1(CS(=O)c2ccccc2)CCN(CCc2c[nH]c3ccc(F)cc23)CC1 (stereo not given)
active: Potency [9] 9350 nM
inactive: Potency [1] | Potency [2] | Potency [3] | Potency [4] | Potency [5] | Potency [6] | Potency [7] | Potency [8] | Potency [10] | Potency [11] | Potency [12] | Potency [13]

COC[C@@H](NC(C)=O)C(=O)NCc1ccccc1
inactive: Potency [1] | Potency [14] | Potency [3] | Potency [15] | Potency [6] | Potency [7] | Potency [8] | Potency [16] | Potency [10] | Potency [17] | Potency [13] | Potency [18]

O=C1CC[C@@]2(O)[C@H]3Cc4ccc(O)c5c4[C@@]2(CCN3CC2CC2)[C@H]1O5
active: Potency [20] 8330 nM
inactive: Potency [2] | Potency [3] | Potency [15] | Potency [4] | Potency [6] | Potency [19] | Potency [8] | Potency [9] | Potency [16] | Potency [12] | Potency [13]

CNC(=O)N1N=C(c2ccc(N)cc2)c2cc3c(cc2CC1C)OCO3 (stereo not given)
active: Potency [1] 11800 nM | Potency [14] 1870 nM | Potency [3] 2350 nM | Potency [4] 1870 nM | Potency [5] 2960 nM | Potency [6] 4690 nM | Potency [20] 1180 nM | Potency [7] 1320 nM | Potency [9] 9350 nM | Potency [16] 3320 nM | Potency [11] 1480 nM | Potency [12] 3320 nM | Potency [18] 5260 nM
inactive: Potency [8]

COc1ccc(C(=O)c2c(C)n(CCN3CCOCC3)c3ccccc23)cc1
inactive: Potency [1] | Potency [14] | Potency [2] | Potency [3] | Potency [5] | Potency [6] | Potency [8] | Potency [16] | Potency [10] | Potency [13]

C=C(C)[C@H]1Cc2c(ccc3c2O[C@@H]2COc4cc(OC)c(OC)cc4[C@@H]2C3=O)O1
active: Potency [1] 4690 nM | Potency [14] 469 nM | Potency [2] 526 nM | Potency [3] 332 nM | Potency [15] 296 nM | Potency [6] 935 nM | Potency [19] 418 nM | Potency [20] 118 nM | Potency [7] 7430 nM | Potency [8] 132 nM | Potency [9] 46.9 nM | Potency [16] 296 nM | Potency [10] 2640 nM | Potency [17] 332 nM | Potency [11] 209 nM | Potency [13] 264 nM | Potency [18] 148 nM

Fc1ccc(C(OCCN2CCN(CCCc3ccccc3)CC2)c2ccc(F)cc2)cc1
active: Potency [1] 13200 nM | Potency [2] 20900 nM | Potency [5] 13200 nM | Potency [6] 13200 nM | Potency [20] 13200 nM | Potency [7] 23500 nM | Potency [8] 13200 nM | Potency [9] 8330 nM | Potency [10] 14800 nM | Potency [17] 9350 nM | Potency [12] 16600 nM | Potency [13] 18700 nM
inactive: Potency [14] | Potency [15] | Potency [19] | Potency [18]

CN(C)[C@@H]1C(=O)C(C(N)=O)=C(O)[C@@]2(O)C(=O)C3=C(O)c4c(O)cccc4[C@@](C)(O)[C@H]3C[C@@H]12
active: Potency [2] 16600 nM | Potency [10] 4180 nM
inactive: Potency [1] | Potency [14] | Potency [3] | Potency [15] | Potency [4] | Potency [5] | Potency [19] | Potency [8] | Potency [9] | Potency [16] | Potency [18]

NCC1(CC(=O)O)CCCCC1
inactive: Potency [1] | Potency [14] | Potency [2] | Potency [3] | Potency [15] | Potency [6] | Potency [20] | Potency [7] | Potency [8] | Potency [9] | Potency [10] | Potency [13]

Cc1cc(SCc2sc(-c3ccc(C(F)(F)F)c(F)c3)nc2C)ccc1OCC(=O)O
active: Potency [6] 20900 nM | Potency [8] 20900 nM | Potency [9] 16600 nM | Potency [12] 4690 nM | Potency [13] 16600 nM
inactive: Potency [1] | Potency [7]

COc1ccc(C(CN(C)C)C2(O)CCCCC2)cc1 (stereo not given)
inactive: Potency [2] | Potency [3] | Potency [15] | Potency [6] | Potency [19] | Potency [9] | Potency [16] | Potency [10] | Potency [12] | Potency [13] | Potency [18]

C[C@@H]1O[C@@H](O[C@H]2C[C@@H](O)[C@]3(CO)[C@H]4[C@H](O)C[C@]5(C)[C@@H](C6=CC(=O)OC6)CC[C@]5(O)[C@@H]4CC[C@]3(O)C2)[C@H](O)[C@H](O)[C@H]1O
active: Potency [1] 23.5 nM | Potency [14] 9.3 nM | Potency [2] 41.8 nM | Potency [3] 14.8 nM | Potency [15] 37.2 nM | Potency [5] 37.2 nM | Potency [6] 41.8 nM | Potency [19] 13.2 nM | Potency [20] 23.5 nM | Potency [7] 105 nM | Potency [8] 83.3 nM | Potency [9] 37.2 nM | Potency [16] 18.7 nM | Potency [10] 66.2 nM | Potency [17] 23.5 nM | Potency [12] 105 nM | Potency [13] 16.6 nM | Potency [18] 46.9 nM

Cn1c(CCCC(=O)O)nc2cc(N(CCCl)CCCl)ccc21
active: Potency [20] 18700 nM | Potency [10] 7430 nM | Potency [12] 5900 nM
inactive: Potency [3] | Potency [15] | Potency [6] | Potency [16] | Potency [18]

CC(C)CC(N(C)C)C1(c2ccc(Cl)cc2)CCC1 (stereo not given)
inactive: Potency [14] | Potency [2] | Potency [3] | Potency [15] | Potency [5] | Potency [6] | Potency [19] | Potency [7] | Potency [16] | Potency [12] | Potency [13] | Potency [18]
active: Potency [8] 5260 nM

Cc1sc2c(c1C)C(c1ccc(Cl)cc1)=N[C@@H](CC(=O)OC(C)(C)C)c1nnc(C)n1-2
active: Potency [14] 83.3 nM | Potency [2] 209 nM | Potency [3] 41.8 nM | Potency [15] 132 nM | Potency [5] 8.3 nM | Potency [6] 1660 nM | Potency [20] 29.6 nM | Potency [7] 296 nM | Potency [8] 6620 nM | Potency [9] 526 nM | Potency [16] 52.6 nM | Potency [10] 187 nM | Potency [17] 1180 nM | Potency [12] 526 nM | Potency [13] 1050 nM | Potency [18] 132 nM

Cc1cccc(C)c1NC(=O)CN1CCCC1=O
inactive: Potency [1] | Potency [2] | Potency [3] | Potency [15] | Potency [5] | Potency [6] | Potency [20] | Potency [8] | Potency [9] | Potency [16] | Potency [10] | Potency [12] | Potency [13] | Potency [18]

CNCC(O)c1ccc(O)cc1 (stereo not given)
inactive: Potency [1] | Potency [14] | Potency [2] | Potency [3] | Potency [15] | Potency [5] | Potency [6] | Potency [19] | Potency [20] | Potency [8] | Potency [16] | Potency [10] | Potency [13]
active: viability (% of DMSO) [4] 80.8%
